Measurements as given in PubChem BioAssay AID1159580 (chemical genetic matrix, 2015).
The campaign covered roughly 5,500 compounds. About 2,000 (36%) were called active. Roughly 18% stayed inconclusive and do not appear here. No stated cut-off is given here; in the data, active means normalized growth mostly below about 0.91 (no sharp cut-off); inconclusive means no clear call, values can overlap the other calls; inactive means mostly above about 0.92. This is one part of the list.

Assay: chemical genetic growth profiling, strain panel (AID 1159580);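 further: tested at 20 µM; growth read once vehicle control cultures reached saturation at 30 °C; 1 = growth at the plate median or of vehicle wells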
Details: S. cerevisiae deletion strains, growth OD

Measured: normalized growth

CCOC(=O)c1c(C)c(Cl)c(O)c(Cl)c1O
active: locus YAL021C, strain ccr4, stronger effect = lower value 0.682 | locus YAL026C, strain drs2, stronger effect = lower value 0.469 | locus YAL030W, strain snc1, stronger effect = lower value 0.692 | locus YBL061C, strain skt5, stronger effect = lower value 0.637 | locus YBR009C, strain hhf1, stronger effect = lower value 0.407 | locus YBR023C, strain chs3, stronger effect = lower value 0.589 | locus YBR171W, strain sec66, stronger effect = lower value 0.619 | locus YBR231C, strain swc5, stronger effect = lower value 0.469 | locus YBR279W, strain paf1, stronger effect = lower value 0.686 | locus YCL011C, strain gbp2, stronger effect = lower value 0.499 | locus YCL016C, strain dcc1, stronger effect = lower value 0.495 | locus YCL061C, strain MRC1, stronger effect = lower value 0.408 | locus YCL069W, strain vba3, stronger effect = lower value 0.407 | locus YCR088W, strain abp1, stronger effect = lower value 0.517 | locus YDL005C, strain med2, stronger effect = lower value 0.76 | locus YDL040C, strain nat1, stronger effect = lower value 0.663 | locus YDR001C, strain nth1, stronger effect = lower value 0.516 | locus YDR069C, strain doa4, stronger effect = lower value 0.72 | locus YDR137W, strain rgp1, stronger effect = lower value 0.266 | locus YDR159W, strain sac3, stronger effect = lower value 0.459 | locus YDR195W, strain ref2 0.697 | locus YDR297W, strain sur2, stronger effect = lower value 0.677 | locus YDR334W, strain swr1, stronger effect = lower value 0.361 | locus YDR335W, strain msn5, stronger effect = lower value 0.517 | locus YDR392W, strain spt3, stronger effect = lower value 0.0936 | locus YEL003W, strain gim4, stronger effect = lower value 0.397 | locus YEL037C, strain rad23, stronger effect = lower value 0.666 | locus YEL061C, strain CIN8 (second series), stronger effect = lower value 0.171 | locus YER015W, strain faa2, stronger effect = lower value 0.652 | locus YER016W, strain bim1, stronger effect = lower value 0.559 | locus YER111C, strain swi4, stronger effect = lower value 0.189 | locus YER155C, strain BEM2 (second series), stronger effect = lower value 0.15 | locus YFR010W, strain ubp6, stronger effect = lower value 0.696 | locus YGL167C, strain pmr1, stronger effect = lower value 0.67 | locus YGL173C, strain kem1, stronger effect = lower value 0.512 | locus YGL227W, strain vid30, stronger effect = lower value 0.188 | locus YGL240W, strain doc1, stronger effect = lower value 0.375 | locus YGL253W, strain hxk2, stronger effect = lower value 0.254 | locus YHR013C, strain ard1, stronger effect = lower value 0.634 | locus YHR027C, strain rpn1, stronger effect = lower value 0.719 | locus YHR142W, strain chs7, stronger effect = lower value 0.245 | locus YJL092W, strain hpr5, stronger effect = lower value 0.456 | locus YJL095W, strain BCK1 (second series), stronger effect = lower value 0.292 | locus YJL115W, strain asf1, stronger effect = lower value 0.667 | locus YJL129C, strain trk1, stronger effect = lower value 0.261 | locus YJL154C, strain vps35, stronger effect = lower value 0.702 | locus YJL164C, strain tpk1, stronger effect = lower value 0.467 | locus YJL166W, strain qcr8, stronger effect = lower value 0.448 | locus YJL187C, strain SWE1, stronger effect = lower value 0.61 | locus YKL160W, strain elf1, stronger effect = lower value 0.454 | locus YKR026C, strain gcn3, stronger effect = lower value 0.697 | locus YKR091W, strain srl3, stronger effect = lower value 0.677 | locus YLL001W, strain dnm1, stronger effect = lower value 0.563 | locus YLL026W, stronger effect = lower value 0.436 | locus YLL041C, strain sdh2, stronger effect = lower value 0.635 | locus YLR027C, strain aat2, stronger effect = lower value 0.517 | locus YLR221C, strain rsa3, stronger effect = lower value 0.398 | locus YLR258W, strain gsy2, stronger effect = lower value 0.561 | locus YLR262C, strain YPT6 (second series), stronger effect = lower value 0.277 | locus YLR320W, strain mms22, stronger effect = lower value 0.27 | locus YLR342W, strain FKS1, stronger effect = lower value 0.369 | locus YLR357W, strain rsc2, stronger effect = lower value 0.64 | locus YLR370C, strain arc18, stronger effect = lower value 0.701 | locus YLR384C, strain iki3, stronger effect = lower value 0.681 | locus YML120C, strain ndi1, stronger effect = lower value 0.409 | locus YMR058W, strain fet3, stronger effect = lower value 0.429 | locus YMR125W, strain sto1, stronger effect = lower value 0.259 | locus YMR129W, stronger effect = lower value 0.651 | locus YMR205C, strain PFK2, stronger effect = lower value 0.283 | locus YMR231W, strain pep5, stronger effect = lower value 0.361 | locus YNL071W, strain lat1, stronger effect = lower value 0.127 | locus YNL209W, strain ssb2, stronger effect = lower value 0.753 | locus YNL248C, strain rpa49, stronger effect = lower value 0.645 | locus YNL322C, strain KRE1 (second series), stronger effect = lower value 0.783 | locus YNR049C, strain mso1, stronger effect = lower value 0.432 | locus YOR001W, strain rrp6, stronger effect = lower value 0.4 | locus YOR070C, strain gyp1, stronger effect = lower value 0.499 | locus YOR080W, strain dia2, stronger effect = lower value 0.701 | locus YOR083W, strain WHI5, stronger effect = lower value 0.608 | locus YOR106W, strain vam3, stronger effect = lower value 0.459 | locus YOR265W, strain rbl2, stronger effect = lower value 0.676 | locus YOR270C, strain vph1, stronger effect = lower value 0.214 | locus YOR290C, strain snf2, stronger effect = lower value 0.424 | locus YPL051W, strain arl3, stronger effect = lower value 0.414 | locus YPL078C, strain atp4, stronger effect = lower value 0.391 | locus YPL106C, strain sse1, stronger effect = lower value 0.568 | locus YPL240C, strain hsp82, stronger effect = lower value 0.492

CCOC(=O)c1c(C)cc(O)c(C)c1O
inactive: locus YBR021W, strain FUR4, stronger effect = lower value 0.975 | locus YBR229C, strain ROT2, stronger effect = lower value 0.976 | locus YCL029C, strain bik1, stronger effect = lower value 0.955 | locus YDL035C, strain GPR1, stronger effect = lower value 1.01 | locus YDL074C, strain BRE1, stronger effect = lower value 0.981 | locus YDL101C, strain DUN1, stronger effect = lower value 0.986 | locus YDL134C, strain PPH21, stronger effect = lower value 0.979 | locus YDL185W, strain tfp1, stronger effect = lower value 0.969 | locus YDL192W, strain arf1, stronger effect = lower value 0.931 | locus YDR150W, strain NUM1, stronger effect = lower value 0.98 | locus YDR162C, strain NBP2, stronger effect = lower value 0.966 | locus YDR502C, strain sam2, stronger effect = lower value 0.929 | locus YEL061C, strain CIN8, stronger effect = lower value 0.975 | locus YER110C, stronger effect = lower value 0.938 | locus YER155C, strain BEM2, stronger effect = lower value 0.941 | locus YER167W, strain BCK2, stronger effect = lower value 0.961 | locus YGL078C, strain dbp3, stronger effect = lower value 0.968 | locus YGL248W, strain PDE1, stronger effect = lower value 0.992 | locus YGR135W, strain pre9, stronger effect = lower value 0.931 | locus YGR252W, strain gcn5, stronger effect = lower value 1.07 | locus YHR030C, strain SLT2, stronger effect = lower value 0.978 | locus YHR079C, strain IRE1 (second series), stronger effect = lower value 0.945 | locus YHR094C, strain hxt1, stronger effect = lower value 0.932 | locus YHR129C, strain ARP1, stronger effect = lower value 0.988 | locus YHR200W, strain rpn10, stronger effect = lower value 0.933 | locus YIL066C, strain RNR3, stronger effect = lower value 0.999 | locus YIL073C, strain SPO22, stronger effect = lower value 1.02 | locus YIR030C, strain dcg1, stronger effect = lower value 0.952 | locus YJL095W, strain BCK1, stronger effect = lower value 0.936 | locus YJL134W, strain LCB3, stronger effect = lower value 0.965 | locus YJL168C, strain set2, stronger effect = lower value 0.945 | locus YJL187C, strain SWE1 (second series), stronger effect = lower value 0.996 | locus YJR043C, strain POL32, stronger effect = lower value 0.949 | locus YKL009W, strain mrt4, stronger effect = lower value 1.01 | locus YKL068W, stronger effect = lower value 0.945 | locus YKL085W, strain MDH1 (second series), stronger effect = lower value 0.943 | locus YKL085W, strain MDH1, stronger effect = lower value 0.943 | locus YLR039C, strain RIC1, stronger effect = lower value 1.04 | locus YLR058C, strain SHM2, stronger effect = lower value 0.97 | locus YLR102C, strain apc9, stronger effect = lower value 0.946 | locus YLR268W, strain sec22, stronger effect = lower value 0.918 | locus YLR330W, strain CHS5, stronger effect = lower value 0.976 | locus YML016C, strain PPZ1, stronger effect = lower value 0.956 | locus YML032C, strain rad52, stronger effect = lower value 0.917 | locus YML124C, strain tub3, stronger effect = lower value 0.935 | locus YMR078C, strain ctf18, stronger effect = lower value 0.924 | locus YMR223W, strain ubp8, stronger effect = lower value 0.952 | locus YMR263W, strain SAP30, stronger effect = lower value 0.97 | locus YMR307W, strain GAS1, stronger effect = lower value 0.923 | locus YNL067W, strain RPL9B, stronger effect = lower value 0.978 | locus YNL233W, strain BNI4, stronger effect = lower value 0.956 | locus YNL250W, strain rad50, stronger effect = lower value 0.963 | locus YNL271C, strain bni1, stronger effect = lower value 0.941 | locus YNL298W, strain CLA4, stronger effect = lower value 0.964 | locus YNL322C, strain KRE1, stronger effect = lower value 0.968 | locus YNR052C, strain pop2, stronger effect = lower value 0.993 | locus YOL006C, strain TOP1, stronger effect = lower value 0.887 | locus YOL012C, strain htz1 0.713 | locus YOR061W, strain CKA2, stronger effect = lower value 0.98 | locus YOR069W, strain VPS5, stronger effect = lower value 0.975 | locus YOR136W, strain idh2, stronger effect = lower value 0.957 | locus YOR144C, strain elg1, stronger effect = lower value 0.939 | locus YOR184W, strain ser1, stronger effect = lower value 0.89 | locus YOR316C, strain cot1, stronger effect = lower value 0.959 | locus YPL055C, strain LGE1, stronger effect = lower value 0.954 | locus YPR141C, strain kar3, stronger effect = lower value 0.924 | locus YPR163C, strain tif3, stronger effect = lower value 0.918 | locus YPR167C, strain met16, stronger effect = lower value 0.945 | strain wtn01, stronger effect = lower value 0.909
active: locus YDR101C, strain arx1, stronger effect = lower value 0.901 | locus YDR318W, strain mcm21, stronger effect = lower value 0.901 | locus YDR388W, stronger effect = lower value 0.916 | locus YGL086W, strain mad1, stronger effect = lower value 0.916 | locus YIL125W, strain kgd1, stronger effect = lower value 0.922 | locus YKR001C, strain vps1, stronger effect = lower value 0.887 | locus YLR371W, strain rom2, stronger effect = lower value 0.717 | locus YLR418C, strain cdc73, stronger effect = lower value 0.806 | locus YNL307C, strain MCK1, stronger effect = lower value 0.875 | locus YOL147C, strain pex11, stronger effect = lower value 0.914 | locus YPR119W, strain clb2, stronger effect = lower value 0.928
